Hits are enriched below; roughly 1.3% of the tested compounds scored in any of these assays.
p47phox inh = p47phox/p22phox peptide binding inhibitors, primary screen, biochemical, uHTS, NADPH oxidase regulatory subunit; inhibition, % at 24.7 µM; actives 0.53% (n = 220,000); fluorescence polarization, 2 h;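 further: 0% = p47phox with labelled peptide and 100% = labelled peptide alone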
Target sequence (P14598 whole entry, looked up): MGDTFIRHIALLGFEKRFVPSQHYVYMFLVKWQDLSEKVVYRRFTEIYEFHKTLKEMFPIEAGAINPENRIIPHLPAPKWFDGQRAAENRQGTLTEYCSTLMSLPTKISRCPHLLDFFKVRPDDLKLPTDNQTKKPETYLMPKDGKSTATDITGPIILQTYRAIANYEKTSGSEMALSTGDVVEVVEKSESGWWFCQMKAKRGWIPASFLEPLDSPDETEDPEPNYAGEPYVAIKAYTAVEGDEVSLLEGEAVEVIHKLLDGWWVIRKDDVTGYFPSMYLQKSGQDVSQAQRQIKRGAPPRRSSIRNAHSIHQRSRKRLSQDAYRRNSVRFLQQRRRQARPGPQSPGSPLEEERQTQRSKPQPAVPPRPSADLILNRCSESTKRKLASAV
14-3-3 Bad PPI = inhibitors of 14-3-3 zeta/Bad binding, primary screen, biochemical, TR-FRET, bovine 14-3-3 zeta; AID 781, 2007; actives 0.71% (n = 220,000); TR-FRET 14-3-3zeta/Dy647-pBad peptide displacement, 1 h; inhibition, % at 21.7 µM; 14-3-3 protein zeta/delta (Bos taurus), P63103;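 active means inhibition above about 70%, limit read from the data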;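 further: 0% = full 14-3-3 plus peptide FRET controls and 100% = background without 14-3-3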
eIF4E 4G PPI = eIF4E–eIF4G protein interaction inhibitors, primary screen, biochemical, uHTS, TR-FRET, eIF4GI fragment; Eukaryotic translation initiation factor 4E (Mus musculus) + Eukaryotic translation …; TR-FRET eIF4E-eIF4GI(517-606) binding, 2 h; inhibition, % at 21.7 µM; actives 0.37% (n = 220,000); AID 782, 2007;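 further: 0% = full FRET control wells and 100% = background wells lacking eIF4GI fragment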
UBC9 SUMO inh = inhibitors of in vitro SUMOylation cascade, primary screen, biochemical, HTRF, uHTS; SUMO-conjugating enzyme UBC9 (Homo sapiens), P63279; HTRF SUMOylation assay, SAE1/SAE2 + UBC9; inhibition, % at 35 µM; actives 0.36% (n = 290,000); in the data active means inhibition above about 50%, passing the limit was not always enough
Target sequence (P63279 whole entry, looked up): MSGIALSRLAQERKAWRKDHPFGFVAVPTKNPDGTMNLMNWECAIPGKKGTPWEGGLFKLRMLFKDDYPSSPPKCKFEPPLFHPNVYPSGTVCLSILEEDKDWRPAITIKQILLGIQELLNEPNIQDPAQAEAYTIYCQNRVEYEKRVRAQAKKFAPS
The depositor's hits bear a star; . = no result shown; + = active, no number; [ ] = another dose, or the depositor's remark.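 How the source made its calls, unless noted: active means inhibition above about 30% (limit read from the data); inactive means the rest.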

SMILES	p47phox inh	14-3-3 Bad PPI	eIF4E 4G PPI	UBC9 SUMO inh
CCOc1cc(CNc2ccc(N3CCCC3)cc2)cc(Cl)c1OC	-2	19	35*[fluorescence artefact?]	22
Cc1c(C(=O)O)oc2ccc3c(c12)C(O)CC(C)(C)O3 (configuration not stated)	.	.	.	3
COc1ccc(S(=O)(=O)Nc2cc(Sc3ncn[nH]3)c(O)c3ccccc23)cc1	16	87*[fluorescence artefact?]	46*[fluorescence artefact?]	88*
O=C(Oc1ccc(-c2cnc3ccccc3n2)cc1)c1cc([N+](=O)[O-])ccc1Cl	35*	69	-1	18
Cc1cccc(S(=O)(=O)N2CCN(Cc3ccc4c(c3)OCO4)CC2)c1	.	.	.	14
O=[N+]([O-])c1c(NCCCO)cc(SCc2ccco2)c2nonc12	-5	9	-1	90*
COc1ccc(C(=O)Oc2ccc(=O)n(-c3ccccc3)n2)cc1	-9	72*	6	3
COc1ccc2cc3c(N)nn(C(=O)c4ccc(Cl)c([N+](=O)[O-])c4)c3nc2c1	22	74*[fluorescence artefact?]	16	11
Cc1oc2c(c1C(=O)c1ccccc1)C(=O)C(=O)c1ccccc1-2	-2	-10	-2	93*
C=C(C)Cn1c(C2CC(=O)N(Cc3ccccc3)C2)nc2ccccc21 (configuration not stated)	.	.	.	6
CCOC(=O)C1CCN(Cc2ccc(F)cc2F)CC1	-5	76*	1	-2
CCn1c(C2CC(=O)N(Cc3ccccc3)C2)nc2ccccc21 (configuration not stated)	1	14	52*[fluorescence artefact?]	-1
O=C(Nc1nnc(-c2ccccc2)o1)c1nc2ccccc2s1	-28	-9	-19	74*
CC1=CC(C)(C)n2c(O)c(N=N)c3cc(C)cc1c32	0	2	3	-3
Cc1noc(NS(=O)(=O)c2ccc(NC(=O)CSc3nc4ccccc4s3)cc2)c1C	-22	3	0	-4
CCN(CC)S(=O)(=O)c1cccc(C(=O)Nc2ccc3c(c2)OCO3)c1	3	-2	1	7
O=C(/C=C/c1ccc(Br)o1)Nc1nccs1	-36	-4	-3	38
COCCCn1c(=N)c(C(=O)NC2CCCCC2)cc2c(=O)n3ccccc3nc21	-2	-11	-2	20
N#C/C(=C\C1=C(N2CCOCC2)C(=C/c2cccc([N+](=O)[O-])c2)/CC1)C(=O)Nc1ccccc1F	-254	5	-1	-1
COc1ccc(CCC(C)Nc2cccc(F)c2)cc1 (configuration not stated)	-12	86*	3	14
CC1=NN(c2ccc(C)cc2)C(=O)/C1=C\c1ccc(Br)s1	7	5	1	76*
COc1cc(C(=O)NCc2ccc(C(=O)NCC(OC)OC)cc2)cc(OC)c1OC	-2	72*	63*	7
C=CCSc1nc(-c2ccc(OC)cc2)c(C#N)c(=O)n1CC=C	-8	-1	89*	6
Cc1ccc(C(C(=O)NC(C)(C)C)N(Cc2cccnc2)C(=O)C(=O)NC2CCCCC2)o1 (configuration not stated)	-7	23	2	27
O=C(N/N=C/c1cc(Cl)cc([N+](=O)[O-])c1O)c1cc(-c2ccccn2)nc2ccccc12	6	27	2	87*
SMILES	p47phox inh	14-3-3 Bad PPI	eIF4E 4G PPI	UBC9 SUMO inh
NC(=O)CSc1nnc(-c2cccc(S(=O)(=O)N3CCCCC3)c2)o1	-2	84*	3	6
Cn1c(=O)cc2c3c(c(N4CCCCC4)ccc31)C(=O)c1ccccc1-2	34*	-30	-14	11
CCn1c(=O)cc(OCC(=O)Nc2ccccc2C#N)c2ccccc21	1	7	-1	5
Cc1ccccc1NC(=O)Cn1nnc2c(cnn2-c2ccc(F)cc2)c1=O	-7	30	41*[fluorescence artefact?]	30
COCCn1c(SCC(=O)N2CCCc3ccccc32)nc2c(c1=O)SC(C)C2 (configuration not stated)	-7	2	3	-2
Cn1nccc1NC(=O)Nc1cccc([N+](=O)[O-])c1	-13	2	-5	49
COc1cccc(Nc2nc(-c3cccc(N4C(=O)c5ccccc5C4=O)c3)cs2)c1	-13	84*	-6	-4
Cc1ccc([N+](=O)[O-])cc1N=Cc1ccc(Br)s1	-13	74*	2	3
O=S(=O)(c1ccccc1F)N1CCN(Cc2nc3ccccc3[nH]2)CC1	-13	82*	3	-23
Cc1ccc(NS(=O)(=O)c2ccc3c(c2)CCN3C(=O)CCC(=O)O)cc1Cl	.	.	.	2
Cc1ccc(C(=O)O/N=C2\CCSc3ccc(C)cc32)cc1	-13	16	3	-7
CC(C)/C=C1\CC/C(=C\c2ccc(N(C)C)cc2)C1=O	-116	-4	3	13
COc1cccc(CNC(=O)C23CN(Cc4ccccc4)CC2C(c2ccc([N+](=O)[O-])cc2)=NO3)c1 (configuration not stated)	-3	71*	-4	-5
CC(O)CNc1nc2ccccc2n1CC(=O)NCCc1ccc(Cl)cc1 (configuration not stated)	0	53	34*	12
O=C(CSc1nnc(Cc2ccccc2)n1-c1ccc(F)cc1)N1CCOCC1	-4	-6	-6	-6
COc1ccc(NC(=O)Cn2nnc(-c3ccccc3F)n2)cc1	54*	-9	11	0
CC(=O)c1ccc(NC(=O)CC2Nc3cccc4cccc(c34)NC2=O)cc1 (configuration not stated)	-1	-8	2	96*
CC(C)(C)OC(=O)NCCC(=O)Oc1ccc2ccc(=O)oc2c1	-1	2	-4	36
COCCN(C(=O)C1CCC1)c1nnc(-c2cccnc2)s1	0	0	3	-13
COc1ccc(/C=N/NC(=O)c2nn(-c3ccc(C)c(C)c3)c(=O)c3ccccc23)cc1	+	-3	-9	5
O=C(NNC(=O)c1sc2ccccc2c1Cl)Nc1ccc(Cl)cc1	4	5	-12	52*
O=C(O)c1ccc(N2C(=O)/C(=C/C=C/c3ccccc3)SC2=S)cc1	-4	-8	1	2
OCCCCNc1cccc2ccccc12	42*	-14	8	14
Nc1cc(C(=O)O)c(N)c2c1C(=O)c1ccccc1C2=O	+	6	-6	-232
CC(C(=O)O)n1nc(-c2ccccc2)c2ccccc21 (configuration not stated)	.	.	.	10
CCc1nc(Nc2ccc3c(c2)OCCO3)c2oc3ccccc3c2n1	-46	86*	10	14
CC1(C(=O)N2CCN(Cc3ccccc3Cl)CC2)CC1(Cl)Cl (configuration not stated)	.	.	.	0
COc1ccc2[nH]cc(CCNC(=O)C3CCCCC3)c2c1	.	.	.	11
CC1=CC(C)(C)Nc2ccc(C)cc21	-5	81*	6	1
